These results are taken from PubChem BioAssay (NCATS).

Assay [1] is described as follows: Quantitative High-Throughput drug screen in 47 multiple myeloma cell lines against the NCATS MIPE library collection: KMS34_JCRB cell viability assay (AID 1918985). Also: nearly all actives have a fitted effect of over 40% in size. In short, it runs like this: (§1)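 Readout: median RLU from CellTiter-Glo after 5 min at room temperature. Preceding step was 48 h drug treatment of 500 cells/well at 37 °C, 5% CO2, with DMSO-only and media-only control wells.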

A short description of assay [2]: Quantitative High-Throughput drug screen in 47 multiple myeloma cell lines against the NCATS MIPE library collection: OCIMY7_PLB cell viability assay (AID 1918987). Also: nearly all actives have a fitted effect of over 65% in size. In short, it runs like this:
as §1

Assay [3] can be described thus: Quantitative High-Throughput drug screen in 47 multiple myeloma cell lines against the NCATS MIPE library collection: OCIMY5_PLB cell viability assay (AID 1918988). Also: nearly all actives have a fitted effect of over 65% in size. An outline of the steps:
as §1

Assay [4] in a line: Quantitative High-Throughput drug screen in 47 multiple myeloma cell lines against the NCATS MIPE library collection: OPM1_PLB cell viability assay (AID 1918989). Also: nearly all actives have a fitted effect of over 40% in size. In short, it runs like this:
as §1

Assay [5] can be described thus: Quantitative High-Throughput drug screen in 47 multiple myeloma cell lines against the NCATS MIPE library collection: SKMM1_PLB cell viability assay (AID 1919863). Also: nearly all actives have a fitted effect of over 35% in size. Conditions: SKMM1 myeloma viability, CellTiter-Glo ATP, 48 h; viability: stronger effect = lower value. An outline of the steps: as §1
Assay [6] can be described thus: Quantitative High-Throughput drug screen in 47 multiple myeloma cell lines against the NCATS MIPE library collection: U266_ATCC cell viability assay (AID 1919864). Also: nearly all actives have a fitted effect of over 35% in size. An outline of the steps:
as §1

A short description of assay [7]: Quantitative High-Throughput drug screen in 47 multiple myeloma cell lines against the NCATS MIPE library collection: XG6_PLB cell viability assay (AID 1919865). Also: nearly all actives have a fitted effect of over 40% in size. In short, it runs like this: as §1
The nature of assay [8]: Quantitative High-Throughput drug screen in 47 multiple myeloma cell lines against the NCATS MIPE library collection: XG1_PLB cell viability assay (AID 1919866). Also: nearly all actives have a fitted effect of over 35% in size. An outline of the steps:
as §1

A short description of assay [9]: Quantitative High-Throughput drug screen in 47 multiple myeloma cell lines against the NCATS MIPE library collection: VP6_DJ cell viability assay (AID 1919867). Also: nearly all actives have a fitted effect of over 40% in size. In short, it runs like this:
as §1

Assay [10] is described as follows: Quantitative High-Throughput drug screen in 47 multiple myeloma cell lines against the NCATS MIPE library collection: UTMC2_PLB cell viability assay (AID 1919868). Also: nearly all actives have a fitted effect of over 55% in size. Conditions: CellTiter-Glo ATP luminescence, 48 h; viability (% of DMSO control): at 45.8 µM (top of the series) unless noted. In short, it runs like this:
as §1
(In general: ATP-based viability assays read luminescence as a measure of living cells.)

Assay [11] can be described thus: Quantitative High-Throughput drug screen in 47 multiple myeloma cell lines against the NCATS MIPE library collection: PE2_PLB cell viability assay (AID 1919869). Also: nearly all actives have a fitted effect of over 35% in size. An outline of the steps: as §1
Assay [12] in a line: Quantitative High-Throughput drug screen in 47 multiple myeloma cell lines against the NCATS MIPE library collection: PCM6_Riken cell viability assay (AID 1919870). Also: nearly all actives have a fitted effect of over 30% in size. In short, it runs like this: as §1
Assay [13] can be described thus: Quantitative High-Throughput drug screen in 47 multiple myeloma cell lines against the NCATS MIPE library collection: RPMI8226_ATCC cell viability assay (AID 1919871). Also: nearly all actives have a fitted effect of over 30% in size. An outline of the steps:
as §1

Assay [14] can be described thus: Quantitative High-Throughput drug screen in 47 multiple myeloma cell lines against the NCATS MIPE library collection: OPM2_DSMZ cell viability assay (AID 1919872). Also: nearly all actives have a fitted effect of over 30% in size. An outline of the steps: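 CellTiter-Glo ATP luminescence gave viability after 48 h compound treatment at 37C of 500 multiple myeloma cells per well. Normalisation used DMSO-only wells as 100% and media-only wells as 0% viability; primary qHTS of approved and investigational drugs.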

Assay [15] in a line: Quantitative High-Throughput drug screen in 47 multiple myeloma cell lines against the NCATS MIPE library collection: KMS11_JCRBsus cell viability assay (AID 1919873). Also: nearly all actives have a fitted effect of over 50% in size. In short, it runs like this: as §1
Assay [16] in a line: Quantitative High-Throughput drug screen in 47 multiple myeloma cell lines against the NCATS MIPE library collection: KMS28BM_JCRB cell viability assay (AID 1919874). Also: nearly all actives have a fitted effect of over 35% in size. An outline of the steps:
as §1

Assay [17] in a line: qHTS drug screen for cell cycle checkpoint inhibitors in PARPi-resistant BRCA-mutant ovarian cancer cell lines. (AID 1963452; calls by dose curve). Conditions: PEO1/OlaR viability, CellTiter-Glo luminescence, 96 h; for Z-AUC: stronger effect = lower value. In short, it runs like this: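 PEO1, PEO4 and PEO1/OlaR ovarian cancer cells, 600 per well, exposed 96 h at 37C to a dilution series. Viability read by CellTiter-Glo luminescence, normalized to DMSO and empty wells; activity summarized as Z-AUC.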

Where [18] appears, read: measured here: PEO1 parental Z-AUC.

Results filed as inconclusive are left out. Active and inactive are the calls of the source. Unless noted, calls follow the shape of the dose curve; as a rule, active = well fitted cell-killing curve with a large enough effect; inconclusive = small, poorly fitted or top-dose-only effect, or effect the other way; inactive = no such curve, though single readings can be large or run the other way.
Potency is read from the fitted curve at half-maximal effect.

Take `Cc1cc(C(=O)N2CCN(c3cccc(Cl)c3)CC2)n(-c2ccccc2)n1`: the Potency in assay [1] is 1.05 µM (active); in assay [2] it was 0.059 µM (active); in assay [3], 0.187 µM (active); in assay [4], 5.26 µM (active); in assay [5], 0.296 µM (active); in [6], 20.9 µM (active). Moreover, the Potency was 0.118 µM (active) in assay [7]; 0.0935 µM (active) in assay [8]; 1.32 µM (active) in assay [9]; 0.833 µM (active) in assay [10]; 3.72 µM (active) in assay [11]; 9.35 µM (active) in assay [12]. Besides, the Potency was 5.9 µM (active) in assay [13], 5.9 µM (active) in assay [14], 0.148 µM (active) in assay [15] and 0.132 µM (active) in assay [16]. The Z-AUC in [17] was -1.51 (inactive); in assay [17] (setting [18]), -1.82; in [17] (measured here: PEO4 Z-AUC) it was -1.79.
Take `CNC(=O)c1nn(C)c2c1C(C)(C)Cc1cnc(Nc3ccc(N4CCN(C)CC4)cc3)nc1-2`: the Potency was 1.48 µM (active) in assay [1]; 1.32 µM (active) in [2]; 1.18 µM (active) in assay [3]; 1.66 µM (active) in assay [4]; 9.35 µM (active) in assay [5]; 0.935 µM (active) in [6]. Further, the Potency in assay [7] was 2.96 µM (active); in assay [8], 2.64 µM (active); in assay [9] it was 0.743 µM (active); in assay [10], 8.33 µM (active); in assay [11] it was 2.64 µM (active); in assay [12] it was 2.09 µM (active). Moreover, the Potency in assay [13] was 1.48 µM (active); in assay [14] it was 13.2 µM (active); in [15], 1.05 µM (active); in [16] it was 2.96 µM (active); in [17], 0.549 µM (active). Further, the Z-AUC in assay [17] (setting [18]) is -1.22; in assay [17] (measured here: PEO4 Z-AUC), -1.37.
Take `Cc1ccc(C(=O)Nc2cccc(C(F)(F)F)c2)cc1-c1ccc2nc(NCCN3CCOCC3)ncc2c1`: the Potency in [1] was 9.35 µM (active); in assay [2], 0.935 µM (active); in assay [3] it was 14.8 µM (active); in [4], 7.43 µM (active); in assay [5] it was 16.6 µM (active); in [6] it was 14.8 µM (active). Besides, the Potency is 3.32 µM (active) in assay [7]; 4.69 µM (active) in [8]; 11.8 µM (active) in assay [9]; 5.9 µM (active) in assay [10]; 4.69 µM (active) in assay [11]; 5.9 µM (active) in assay [12]. Also, the Potency in assay [13] was 5.9 µM (active); in [14], 18.7 µM (active); in assay [15] it was 2.96 µM (active); in [16], 18.7 µM (active). Further, the Z-AUC in [17] was 0.224 (inactive); in [17] (setting [18]), -0.409; in [17] (measured here: PEO4 Z-AUC) it was -0.0261.
Turning to `CCS(=O)(=O)c1cccc(-c2cc(C(=O)NC3CCN(C)CC3)c(C)c3[nH]c4ncc(C)cc4c23)c1`, the Potency in assay [1] is 0.935 µM (active); in assay [2] it was 4.18 µM (active); in [3], 1.48 µM (active); in [4] it was 0.59 µM (active); in assay [5] it was 8.33 µM (active); in assay [6], 0.935 µM (active). In addition, the Potency in assay [7] is 0.833 µM (active); in assay [8] it was 0.526 µM (active); in [9], 0.935 µM (active); in assay [10], 0.118 µM (active); in assay [11] it was 0.935 µM (active); in [12] it was 1.66 µM (active). The Potency in assay [13] was 5.9 µM (active); in [14], 2.64 µM (active); in assay [15], 0.526 µM (active); in [16], 0.833 µM (active). The Z-AUC in [17] is -0.945 (inactive); in [17] (setting [18]), -0.937; in assay [17] (measured here: PEO4 Z-AUC), -0.883.
On to `CC1=C(CO)C(=O)O[C@@H]([C@@H](C)[C@H]2CC[C@H]3[C@@H]4C[C@H]5O[C@]56[C@@H](O)C=CC(=O)[C@]6(C)[C@@H]4CC[C@]23C)C1`, for which the Potency is 0.118 µM (active) in assay [1]; 0.105 µM (active) in assay [2]; 0.132 µM (active) in assay [3]; 0.132 µM (active) in [4]; 0.296 µM (active) in [5]; 0.264 µM (active) in assay [6]. Also, the Potency in assay [7] is 0.469 µM (active); in assay [8] it was 0.209 µM (active); in [9], 0.166 µM (active); in assay [10] it was 0.296 µM (active); in assay [11], 0.166 µM (active); in assay [12], 0.166 µM (active). In addition, the Potency in assay [13] was 0.187 µM (active); in assay [14], 0.296 µM (active); in assay [15], 0.0935 µM (active); in assay [16], 0.132 µM (active).
